This excerpt belongs to a sample that is enriched for hits.
ST2 IL33 inh: IL1RL1 inhibition. Q01638. AlphaLISA ST2-Fc/biotin-IL-33 interaction, 1 h. inhibition, % for hits at 17 µM. actives 2.3% (n = 78,000); in the data active = inhibition above about 30%
Target sequence (Q01638 whole entry, looked up): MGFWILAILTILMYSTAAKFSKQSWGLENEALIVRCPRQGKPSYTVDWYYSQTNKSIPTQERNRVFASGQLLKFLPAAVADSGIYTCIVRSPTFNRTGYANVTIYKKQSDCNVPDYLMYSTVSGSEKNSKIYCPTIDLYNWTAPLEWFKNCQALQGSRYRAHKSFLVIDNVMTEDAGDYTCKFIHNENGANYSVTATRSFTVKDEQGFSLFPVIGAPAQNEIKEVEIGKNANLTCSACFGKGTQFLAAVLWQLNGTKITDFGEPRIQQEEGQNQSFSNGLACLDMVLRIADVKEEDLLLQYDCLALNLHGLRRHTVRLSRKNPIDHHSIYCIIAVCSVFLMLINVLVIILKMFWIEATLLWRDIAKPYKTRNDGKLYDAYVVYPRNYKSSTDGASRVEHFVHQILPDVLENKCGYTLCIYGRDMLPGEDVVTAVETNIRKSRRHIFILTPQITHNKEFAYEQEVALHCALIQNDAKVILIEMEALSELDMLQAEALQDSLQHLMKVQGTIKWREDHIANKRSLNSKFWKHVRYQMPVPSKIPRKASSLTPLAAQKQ
Active calls of the source: *; i = inactive.

SMILES | ST2 IL33 inh
CN(C)c1ccc(C2C3=C(CC(C)(C)CC3=O)Nc3ncnn32)cc1 (stereo not given) | i
CCOc1ccc(Nc2c(OCC)c(=O)c2=O)cc1 | i
O=C(CC[C@@H]1CNC(=O)[C@@H]2C[C@H](NC(=O)c3ccc(F)c(Cl)c3)CN12)NCc1ccccc1 | i
CC1=C(C(=O)Nc2ccccc2)C(c2cccnc2)n2nc(SCc3ccccc3)nc2N1 (stereo not given) | i
CCOc1ccc(-c2nc3s/c(=C\c4ccc(OC)cc4)c(=O)n3n2)cc1 | i
CN(CC1CCCO1)c1nc(-c2ccc([N+](=O)[O-])cc2)cs1 (stereo not given) | 54.0%*
COc1ccc(OCC(=O)Nc2ccc(C)c(OCc3cc(=O)n4ccc(C)cc4n3)c2)cc1 | i
Cc1ccc(C2SCC(=O)N2c2ccc(C)c(Cl)c2)cc1 (stereo not given) | i
c1ccc2nc(N3CCCC(Nc4ccc5c(c4)OCCO5)C3)cnc2c1 (stereo not given) | i
O=S(=O)(c1ccc(Cl)cc1)c1nc(/C=C/c2ccccc2)oc1N1CCOCC1 | 31.0%*
C[C@@H]1C(=O)O[C@H]2[C@H]1CC[C@@]1(C)Cc3sc(Nc4cccnc4)nc3[C@@H](C)[C@H]21 | 36.0%*
CN(Cc1nccs1)C(=O)c1cn(CC2CCCNC2)nn1 (stereo not given) | i
CC1(C(=O)O)CCC(C(=O)Nc2ccc(C(=O)O)cc2)C1(C)C (stereo not given) | i
CCN(CC)C1CCN(C(=O)CCc2nnc(Cc3cc(OC)ccc3OC)o2)C1 (stereo not given) | i
CC(C)Cn1cc(C(=O)N2CCN(c3ccccn3)CC2)c2c3ccccc3n(C)c2c1=O | i
O=C1C=C(c2ccccc2)C[C@H](c2cccs2)[C@H]1n1nnc([N+](=O)[O-])n1 | 33.0%*
Brc1ccccc1-c1nnc(-c2ccncc2)o1 | i
O=C(c1cc(-c2cccc(Cl)c2)on1)N1CCc2ccccc2C1 | i
CSCC(=O)N1CCCC(CCC(=O)NC2CC2)C1 (stereo not given) | i
O=[N+]([O-])c1ccc(S(=O)(=O)N2CCN(c3ccccn3)CC2)cc1 | i
Cc1nc(SCC(=O)c2cc3ccccc3oc2=O)c(C#N)c(C)c1C(=O)Nc1ccccc1 | i
COc1ccc(C(=O)Nc2ccc(Cc3ccncc3)cc2)cc1OC | i
O=C(Nc1ccc(OCc2ccccc2)cc1)c1cnc2n(c1=O)CCS2 | i
COc1cc(NC(=O)CNC[C@H]2CCCC[C@H]2O)cc(OC)c1 | i
Cc1cc(N(C)C)nc(Nc2ccc(NC(=O)c3c(F)cccc3F)cc2)n1 | i
SMILES | ST2 IL33 inh
c1ccc(-c2ccc(CN3CCn4cncc4C3)cc2)nc1 | i
Fc1ccccc1CN1CC[C@H](c2nnc(-c3ccccc3)o2)C1 | i
Cc1ccc2c(c1)c1c(n2CCC#N)CCN(C)C1 | 42.0%*
Cn1c(=O)c2c(nc(SCC(=O)O)n2Cc2cc3c(cc2Cl)OCO3)n(C)c1=O | 37.0%*
CCOC(=O)c1c(NC(=O)CC)sc2c1CCC(C)C2 (stereo not given) | i
CCCOc1ccc(C(=O)Nc2ccccc2[N+](=O)[O-])cc1 | 39.0%*
COc1ccc(CNC(=O)C(OC)c2ccccc2)cc1 (stereo not given) | i
CC1Cc2cc(C(=O)NC3CCCCC3)ccc2O1 (stereo not given) | i
COCCn1c(CNC(=O)c2ccccc2C)nc2cccnc21 | i
NS(=O)(=O)c1ccc(NC(=O)c2ccc(-c3ccccc3)cc2)cc1 | 30.0%*
Cc1ccc2nc(-c3ccc(C)o3)c(Nc3ccc4c(c3)OCCO4)n2c1 | i
CSc1ccccc1C(=O)Nc1ccc(S(=O)(=O)N2CCOCC2)cc1 | i
COc1ccccc1NC1=CC(=NS(=O)(=O)c2ccc(C)cc2)c2ccccc2C1=O | 94.0%*
Cc1ccc(C2C(C#N)=C(N)OC3=C2C(=O)CCC3)o1 (stereo not given) | i
CCC(=O)N1N=C(C)CC1(O)c1cccnc1 (stereo not given) | i
CCCOC1CCCN(Cc2nc(C3(c4ccc(C)cc4)CCCC3)no2)C1 (stereo not given) | i
Cc1ccccc1CC1SC(=Nc2ccccc2)NC1=O (stereo not given) | i
COCCNC(=O)c1ccc(CS(=O)(=O)c2ccccc2)o1 | i
Cc1cccc2sc(=NC(=O)c3ccc(S(=O)(=O)N(CCC#N)CCC#N)cc3)n(C)c12 | i
COC(=O)C1=C(C)NC2=C(C(=O)CC(C)(C)C2)C1c1cc(Br)c(O)c(OC)c1 (stereo not given) | i
CC(=O)Nc1ccc(NC(=O)c2ccccc2I)cc1 | i
O=C(Nc1ccc(F)c(Cl)c1)C1CCCN(S(=O)(=O)c2cnc[nH]2)C1 (stereo not given) | i
CCN(CC)CCCNc1c2c(c(C#N)c3nc4ccccc4n13)CCC2 | 42.0%*
CSCCC(NC(=O)C1CCC(C)CC1)C(=O)Nc1cccnc1 (stereo not given) | i
Cc1nnc(SCCCNC(=O)C2=CC(=O)CC(C)(C)O2)s1 | i
SMILES | ST2 IL33 inh
CCOc1ccccc1CN1CCSCC1 | 31.0%*
O=C(NC1CCCCCCC1)C1CCCN1S(=O)(=O)c1cccc2nsnc12 (stereo not given) | 33.0%*
Cc1ccc(C(=O)Nc2sc3c(c2C#N)CC(C)(C)NC3(C)C)cc1 | i
CC1=NN(c2cccc(Br)c2)C(=O)/C1=C\c1ccc(-c2cccc([N+](=O)[O-])c2)o1 | i
CC(C)c1ccc(Nc2c(-c3ccco3)nc3ccccn23)cc1 | i
CC1=NN(c2ccccc2)C(=O)/C1=C/c1cccc(C(=O)O)c1 | i
Cn1c(=O)c2cc(S(=O)(=O)Nc3ccc4c(c3)OCO4)ccc2n(C)c1=O | i
CC(C)NC(=O)c1cc(-c2ccc(Cl)c(Cl)c2)on1 | i
CCOC(=O)C1=C(C)Nc2nc(SCc3cccnc3)nn2C1c1ccc(OC)cc1 (stereo not given) | i
COCCn1cc(C(=O)NCCN2CCOCC2)c2c3ccccc3n(C)c2c1=O | i
CN(C)c1ccc(NC(=O)Nc2ccc3nc(-c4ccccn4)c(-c4ccccn4)nc3c2)cc1 | i
CCOC(=O)N1CCN(C(=O)c2ccc(N(Cc3ccccc3Cl)S(C)(=O)=O)cc2)CC1 | i
N#C/C(=C/C=C/c1ccccc1)c1nc(-c2cccs2)cs1 | 60.0%*
C=CCn1c2ccccc2c2nnc(SCC(=O)Nc3ncccn3)nc21 | i
Cc1c(C(=O)NCc2ccco2)oc2ccc(S(=O)(=O)N3CCCCCC3)cc12 | i
O=C(Nc1ccc(Cc2ccncc2)cc1)c1ccc([N+](=O)[O-])cc1Cl | i
COCCNC(=O)c1ccc(/C=C2\Sc3ccccc3N(Cc3ccc(F)cc3)C2=O)cc1 | i
COc1cc(OC)cc(N2C(=O)[C@@H]3C[C@@H](NC(=O)c4cccn4C)CCN3C2=O)c1 | i
CCCOc1ccc(/C=C2\N=C(c3cccc([N+](=O)[O-])c3)OC2=O)cc1OC | i
O=C(NCCCn1ccnc1)c1ccc([N+](=O)[O-])cc1Cl | i
O=C(CSC1=Nc2ccccc2C2=NC(c3ccccc3)C(=O)N12)c1ccccc1 (stereo not given) | i
CC[C@H]1CN(C(=O)c2ccc(C)cc2C)CC[C@@]1(C)O | 31.0%*
Cc1ccc(-c2nc3ccc(Br)cn3c2Nc2ccc3c(c2)OCO3)o1 | i
Cc1[nH]nc2c1C(c1cc(Br)cs1)C(C#N)=C(N)O2 (stereo not given) | 33.0%*
COc1ccc(C(=O)Nc2ccc([N+](=O)[O-])cc2)cc1 | i
CN1CCN(S(=O)(=O)c2cc(Cl)c(Cl)cc2Cl)CC1 | i
COc1ccc(-c2cc(C(=O)Nc3sc4c(c3C(N)=O)CCC(C)C4)no2)cc1OC (stereo not given) | i
CCOC(=O)c1cc2c(ccc3oc4c(c32)CCCC4)oc1=O | i
COc1ccc(C(=O)NC[C@H]2O[C@@H](CO)[C@@H](O)[C@H]2N2CCN(c3ccc(F)cc3)CC2)cc1 | i
